Measurements taken from PubChem BioAssay AID1159580 (chemical genetic matrix, 2015).
“And” between values parts separate entries of the source, which are not always exact repeats. Identical values can stand only once. In all, about 5,500 compounds went through this assay and about 2,000 (36%) were called active. Another 18% or so got no clear call; they are omitted. Rule as the data show it: active = normalized growth mostly below about 0.91 (no sharp cut-off); inconclusive = no clear call, values can overlap the other calls; inactive = mostly above about 0.92. This is one part of the list.

Test: chemical genetic growth profiling, strain panel (AID 1159580);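 also: tested at 20 µM; growth read once vehicle control cultures reached saturation at 30 °C; 1 = growth at the plate median or of vehicle wells; lower values mean less growth of the strain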
Conditions: S. cerevisiae deletion strains, growth OD

Measured: normalized growth

O=C(CCc1ccc(O)cc1)c1c(O)cc(O)cc1O
inactive: locus YAL013W, strain DEP1, stronger effect = lower value 1.01 | locus YAL021C, strain ccr4, stronger effect = lower value 0.998 | locus YAL026C, strain drs2, stronger effect = lower value 1 | locus YAL030W, strain snc1, stronger effect = lower value 1.01 | locus YAL040C, strain CLN3, stronger effect = lower value 1.05 | locus YBL061C, strain skt5, stronger effect = lower value 1.02 | locus YBR009C, strain hhf1, stronger effect = lower value 0.992 | locus YBR021W, strain FUR4, stronger effect = lower value 1.03 | locus YBR023C, strain chs3, stronger effect = lower value 0.999 | locus YBR171W, strain sec66, stronger effect = lower value 1.02 | locus YBR229C, strain ROT2, stronger effect = lower value 0.991 | locus YBR231C, strain swc5, stronger effect = lower value 1.01 | locus YBR279W, strain paf1, stronger effect = lower value 1.01 | locus YCL011C, strain gbp2, stronger effect = lower value 1.02 | locus YCL016C, strain dcc1, stronger effect = lower value 1.01 | locus YCL029C, strain bik1, stronger effect = lower value 1 | locus YCL061C, strain MRC1 (second series), stronger effect = lower value 1.01 | locus YCL061C, strain MRC1, stronger effect = lower value 0.99 | locus YCL069W, strain vba3, stronger effect = lower value 1.02 | locus YCR088W, strain abp1, stronger effect = lower value 1.02 | locus YDL005C, strain med2, stronger effect = lower value 1.02 | locus YDL035C, strain GPR1, stronger effect = lower value 1.01 | locus YDL040C, strain nat1, stronger effect = lower value 0.997 | locus YDL074C, strain BRE1, stronger effect = lower value 0.987 | locus YDL101C, strain DUN1, stronger effect = lower value 1.01 | locus YDL134C, strain PPH21, stronger effect = lower value 1.01 | locus YDL185W, strain tfp1, stronger effect = lower value 1.01 | locus YDL192W, strain arf1, stronger effect = lower value 1.01 | locus YDR001C, strain nth1, stronger effect = lower value 1.02 | locus YDR069C, strain doa4, stronger effect = lower value 0.978 | locus YDR101C, strain arx1, stronger effect = lower value 1.02 | locus YDR137W, strain rgp1, stronger effect = lower value 1.11 | locus YDR150W, strain NUM1, stronger effect = lower value 1 and 0.988 | locus YDR159W, strain sac3, stronger effect = lower value 1.04 | locus YDR162C, strain NBP2, stronger effect = lower value 0.989 | locus YDR195W, strain ref2 1 | locus YDR297W, strain sur2, stronger effect = lower value 1 | locus YDR318W, strain mcm21, stronger effect = lower value 1.04 | locus YDR334W, strain swr1, stronger effect = lower value 1 | locus YDR335W, strain msn5, stronger effect = lower value 1.01 | locus YDR363W, strain ESC2, stronger effect = lower value 0.977 | locus YDR388W, stronger effect = lower value 1.01 | locus YDR392W, strain spt3, stronger effect = lower value 1 | locus YDR502C, strain sam2, stronger effect = lower value 0.994 | locus YEL003W, strain gim4, stronger effect = lower value 1.01 | locus YEL037C, strain rad23, stronger effect = lower value 1 | locus YEL061C, strain CIN8 (second series), stronger effect = lower value 1.02 | locus YEL061C, strain CIN8, stronger effect = lower value 0.997 | locus YER002W, strain NOP16, stronger effect = lower value 1.02 | locus YER015W, strain faa2, stronger effect = lower value 1 | locus YER016W, strain bim1, stronger effect = lower value 1.01 | locus YER110C, stronger effect = lower value 1.01 | locus YER111C, strain swi4, stronger effect = lower value 1.01 | locus YER155C, strain BEM2 (second series), stronger effect = lower value 1 | locus YER155C, strain BEM2, stronger effect = lower value 1.01 | locus YER167W, strain BCK2, stronger effect = lower value 1.02 | locus YFR010W, strain ubp6, stronger effect = lower value 0.992 | locus YGL078C, strain dbp3, stronger effect = lower value 1.01 | locus YGL086W, strain mad1, stronger effect = lower value 1.01 | locus YGL167C, strain pmr1, stronger effect = lower value 1.01 | locus YGL173C, strain kem1, stronger effect = lower value 1.02 | locus YGL227W, strain vid30, stronger effect = lower value 1.02 | locus YGL240W, strain doc1, stronger effect = lower value 1.01 | locus YGL248W, strain PDE1, stronger effect = lower value 1 | locus YGL253W, strain hxk2, stronger effect = lower value 1.02 | locus YGR078C, strain PAC10, stronger effect = lower value 0.987 and 1.01 | locus YGR135W, strain pre9, stronger effect = lower value 0.998 | locus YGR229C, strain SMI1, stronger effect = lower value 0.979 | locus YHR013C, strain ard1, stronger effect = lower value 0.99 | locus YHR027C, strain rpn1, stronger effect = lower value 1.01 | locus YHR030C, strain SLT2, stronger effect = lower value 1 and 0.997 | locus YHR079C, strain IRE1 (second series), stronger effect = lower value 1 | locus YHR079C, strain IRE1, stronger effect = lower value 0.983 | locus YHR094C, strain hxt1, stronger effect = lower value 0.999 | locus YHR129C, strain ARP1, stronger effect = lower value 0.998 | locus YHR142W, strain chs7, stronger effect = lower value 1.01 | locus YHR200W, strain rpn10, stronger effect = lower value 1.02 | locus YIL066C, strain RNR3, stronger effect = lower value 1.01 | locus YIL073C, strain SPO22, stronger effect = lower value 1.1 | locus YIL125W, strain kgd1, stronger effect = lower value 1.03 | locus YIR030C, strain dcg1, stronger effect = lower value 1.01 | locus YJL092W, strain hpr5, stronger effect = lower value 1.01 | locus YJL095W, strain BCK1 (second series), stronger effect = lower value 1.01 | locus YJL095W, strain BCK1, stronger effect = lower value 0.994 and 0.99 | locus YJL115W, strain asf1, stronger effect = lower value 1.02 | locus YJL129C, strain trk1, stronger effect = lower value 1.05 | locus YJL134W, strain LCB3, stronger effect = lower value 1.01 | locus YJL154C, strain vps35, stronger effect = lower value 1.02 | locus YJL164C, strain tpk1, stronger effect = lower value 0.984 | locus YJL166W, strain qcr8, stronger effect = lower value 1.01 | locus YJL168C, strain set2, stronger effect = lower value 0.995 | locus YJL187C, strain SWE1 (second series), stronger effect = lower value 0.995 | locus YJL187C, strain SWE1, stronger effect = lower value 1.02 | locus YJR043C, strain POL32, stronger effect = lower value 0.997 | locus YJR066W, strain TOR1, stronger effect = lower value 0.948
